Results: PubChem BioAssay (NCI)
This is part of a sample that, as a whole, favours compounds with a hit. Of some 83,000 tested, about 20% had one in any assay.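 Cells were grown in 96-well plates and exposed to the test compound at a single concentration for 48 hours; results are reported as percent growth, with values below 10 considered active.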 A number with no mark means an inactive call. Calls of active or inactive are those of the source.

Key:
Assay in all cases: NCI-60 one-dose screen, 48 h (100 = growth as untreated, 0 = no growth, -100 = all killed)
Settings in all cases: 10 µM unless noted
HCT-15 colon = tested on: HCT-15 colon
HT29 colon = tested on: HT29 colon
SNB-75 CNS = tested on: SNB-75 CNS
SNB-19 CNS = tested on: SNB-19 CNS
U251 CNS = tested on: U251 CNS
PC-3 prostate = tested on: PC-3 prostate
SK-MEL-5 melanoma = tested on: SK-MEL-5 melanoma
UACC-62 melanoma = tested on: UACC-62 melanoma
LOX IMVI melanoma = tested on: LOX IMVI melanoma
SK-MEL-28 melanoma = tested on: SK-MEL-28 melanoma

SMILES | growth (HCT-15 colon) | growth (HT29 colon) | growth (SNB-75 CNS) | growth (SNB-19 CNS) | growth (U251 CNS) | growth (PC-3 prostate) | growth (SK-MEL-5 melanoma) | growth (UACC-62 melanoma) | growth (LOX IMVI melanoma) | growth (SK-MEL-28 melanoma)
CCn1cc(CNc2ccc(C(=O)Nc3cc4cc(OC)c(OC)cc4c(C)n3)cc2)c(C)n1 | 23.1% | 54.1% | 77.1% | 90% | 71% | 18.6% | 1.46% (active) | 6.57% (active) | 23.9% | 50.4%
O=C1OCC2=C1C(c1cccc(F)c1)c1cc3c(cc1N2CCO)OCO3 (stereo not given) | 22.1% | 5.77% (active) | 16.9% | 32.9% | 21.7% | 25.1% | 22.8% | 47.2% | 34.9% | 59.5%
O=C1/C(=C/c2ccccc2[N+](=O)[O-])COc2ccc(O)cc21 | -8.7% (active) | -20.8% (active) | 43.2% | 62.7% | 7.41% (active) | 4.19% (active) | 59.1% | 2.16% (active) | -66.1% (active) | -5.79% (active)
C=CCOC(=O)C1=C(C)NC(=O)NC1c1c(Cl)n(C)c2ccccc12 (stereo not given) | 99.8% | 110% | 97.8% | 94% | 96.3% | 89.2% | 102% | 90.3% | 102% | 99.6%
C/C(=N\O)C(=O)NCCCCCC(=O)Nc1ccccc1 | 101% | 104% | 88.2% | 99.3% | 98.6% | 104% | 91.7% | 94.3% | 89.7% | 114%
O=C1CCCc2nc3sc4c(=O)n(-c5ccccc5Cl)nnc4c3cc21 | 84.3% | 77.5% | 114% | 93% | 88.5% | 83.6% | 87.9% | 90.6% | 102% | 109%
CCNCc1ccc(O)c2ncccc12 | 28% | 95.9% | 31.1% | 24.2% | 17.7% | 23.4% | 6.19% (active) | 25% | 31% | 65.6%
Cc1cc(C)c(-c2c(O)c(Br)c(-c3c(C)cc(C)c(Br)c3C)c(O)c2Br)c(C)c1Br | 10.2% | 2.43% (active) | 33.4% | 47.5% | 19.8% | 27.7% | 1.69% (active) | 14.8% | -26% (active) | 49.1%
COc1ccc(/C(C)=C(\c2ccc(OCCN3CCCCCC3)cc2)c2ccc(OC(=O)c3ccccc3)cc2)cc1 | 12.1% | -3.62% (active) | 83.3% | 62.8% | 31.7% | 39.6% | 42.8% | 19.1% | -51% (active) | 54.9%
COc1cc2c3c(n(CCCCNCCCn4c5c(c6cc(OC)c(OC)cc6c4=O)C(=O)c4cc6c(cc4-5)OCO6)c(=O)c2cc1OC)-c1cc2c(cc1C3=O)OCO2 | 99.6% | 93.3% | 91% | 102% | 91.6% | 93% | 102% | 96.8% | 95.2% | 109%
Cn1cc(/C=C2/C(=O)Nc3ccccc32)c2ccccc21 | 72.9% | 95.4% | 99.3% | 102% | 78.3% | 90.2% | 79.2% | 107% | 92.1% | 101%
CNC(=O)c1c(NC(=O)c2ccc(C(C)(C)C)cc2)sc2c(CN(C)C)c(O)ccc12 | -77.3% (active) | 0.0225% (active) | 94.9% | 0.882% (active) | -29.9% (active) | -23.3% (active) | -29.5% (active) | -85.9% (active) | -88.5% (active) | -89.1% (active)
CN1CCN(Cc2ccc(NC(=O)c3cncc(C#Cc4cncc5ncccc45)c3)cc2C(F)(F)F)CC1 | 19.7% | -4.72% (active) | 13.6% | 46.7% | 38.8% | 23% | 19.1% | 5.7% (active) | -85.7% (active) | 12.4%
